# Bioassay records (PubChem BioAssay)
# HT1080-NT tox = kills 2HG-producing HT-1080-NT fibrosarcoma cells; Potency, µM (doses to about 46.1 µM), without a hit: at the top dose activity, negative = less viability, actives largely listed as cytotoxic; hit rate 1.6% among 360,000; HT-1080-NT fibrosarcoma viability, CellTiter-Glo ATP luminescence, 48 h;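 note: NT is the 2HG producing partner of a matched IDH1 knockdown line; potency is the fitted concentration of half-maximal effect; 0% = DMSO-treated cells and -100% = media-only wells without cells; nearly all actives have a fitted effect of over 55% in size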
#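 Luminescent CellTiter-Glo readout after 48 hours of compound exposure at 37 degrees C defined viability of HT-1080-NT cells. Activity was normalized to DMSO wells and cell-free media wells; concentration-response curves were fitted and assigned curve classes.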
# DT40 TDP1 no CPT = qHTS for Inhibitors of human tyrosyl-DNA phosphodiesterase 1 (TDP1): qHTS in cells in absence of CPT; AID 686978, 2013; DT40 Tdp1-/- hTDP1 cells, no CPT, ATP luminescence, 48 h; hit rate 15% among 420,000; Potency, µM (doses to about 46.2 µM), without a hit: top-dose activity change, negative = growth inhibition, actives largely listed as inhibitors; note: potency is the fitted concentration of half-maximal effect; nearly all actives have a fitted effect of over 55% in size
#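 Luminescent ATP content (CellTiter-Glo) served as the growth readout. Knockout chicken DT40 cells expressing human TDP1 were exposed to compounds without camptothecin for a minimum 48 hr at 37 °C.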
# HT1080 IDH1KD tx = HT-1080 IDH1 knockdown cell toxicity (counter line). HT-1080 IDH1 knockdown viability, ATP luminescence, 48 h. Potency, µM (titrated, usually from 46.1 µM), without a hit: at the top dose activity, negative = toxicity, usual class: cytotoxic. hit rate 2% among 360,000;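 note: potency is the fitted concentration of half-maximal effect; 0% = DMSO wells and -100% = cell-free medium wells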
#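 Luminescent ATP read-out (CellTiter-Glo, 10 min at room temperature) after 48 h compound exposure at 37 °C gave viability of IDH1-knockdown HT-1080 cells. Activity was normalised to DMSO and cell-free wells, then fitted as concentration-response curves.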
# IL1B secr inh = blocks inflammasome-driven IL-1 beta release. AID 743279. activity change, % at 57.5 µM. THP-1 LPS/ATP IL-1B secretion, AlphaLISA, 16 h; stronger effect = lower value. hit rate 4.7% among 360,000; in the data active = activity change below about -50%; inconclusive = mostly about -30% to -49%
#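 Secreted IL-1B measured by AlphaLISA bead assay after 16 h compound exposure of THP-1 cells; compounds (final up to 57.5 uM) added 1 h before LPS (250 ng/mL) and ATP (1.25 mM) stimulation; lower signal means less secretion.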
# TDP1 cell CPT = growth inhibition of DT40 Tdp1-/-;hTDP1 cells with camptothecin (screen for TDP1 inhibitors); Potency, µM (titrated, usually from 46.2 µM), without a hit: at the highest dose activity change, negative = growth inhibition, hits mostly inhibitors; hit rate 12% among 420,000; AID 686979; chicken DT40 Tdp1-/-;hTDP1 cells + 20 nM CPT, ATP luminescence, 48 h; note: potency is the fitted concentration of half-maximal effect; nearly all actives have a fitted effect of over 55% in size
#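 Cell growth measured by CellTiter-Glo luminescence after a minimum 48 h, 37 C compound exposure with 20 nM CPT in Tdp1-knockout DT40 cells stably expressing hTDP1, seeded 400/well; qHTS titration format.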
# * hit, by the source's call; ? = inconclusive; nt = not tested or not shown; [ ] = another dose, or the depositor's remark. Rows were chosen to be rich in hits. Some 19% of all compounds tested hit in one or more screens of this group. Unless noted, calls come from the whole dose curve; as a rule, active = well fitted curve in the direction sought with a large enough effect; inconclusive = small, poorly fitted or top-dose-only effect, or another doubt; inactive = no such curve, though single readings can be large; an effect the other way counts as inactive or inconclusive. Unless noted, % is set by controls: 0 for no effect and ±100 for the full control effect.
SMILES,HT1080-NT tox,DT40 TDP1 no CPT,HT1080 IDH1KD tx,IL1B secr inh,TDP1 cell CPT
N#C/C(=C(/O)COC(=O)c1ccc(Cl)c(S(=O)(=O)N2CCOCC2)c1)c1nc2ccccc2[nH]1,14%,-8%,4%,6,7%
COc1cc(-c2cc(C(=O)NCCc3ccc(S(N)(=O)=O)cc3)c3ccccc3n2)cc(OC)c1OC,-1%,3.3µM*,-4%,-52*,4.1µM*
Cc1cc(C(=O)NC2CCC(O)CC2)c(C)o1 (stereo not drawn),10%,2%,5%,8,-7%
COc1ccc(CCNS(=O)(=O)c2cccc(C(=O)O)c2)cc1OC,8%,16µM*,8%,13,21µM*
CCOc1cc(/C=N/NC(=O)C(C)Sc2ccccc2)ccc1O (stereo not drawn),-17%,?,-1%,0,-16%
Cc1cccc(NC(=S)N(Cc2ccco2)C(C)c2cccs2)c1 (stereo not drawn),2%,?,-7%,-23,29µM*
CCOc1cccc(-c2csc(C3COc4ccccc4O3)n2)c1 (stereo not drawn),8%,0%,-8%,6,-26%
CCN(CC)CCNC(=O)c1cccc(NC(=O)C(=O)c2cc(Br)ccc2NC(C)=O)c1,-17%,5%,2%,15,-2%
CCCc1cnc2c(c1SCc1ccc(C(F)(F)F)cc1)c(=O)n(C)c(=O)n2C,nt,21µM*,nt,nt,?
CC1(C)CC(=O)c2c(oc3c(Cl)cc(NS(=O)(=O)c4ccc(Cl)cc4)cc23)C1,nt,-27%,nt,nt,-26%
O=C(CCC(=O)Nc1ccc(F)cc1)N/N=C/c1cc([N+](=O)[O-])ccc1O,-27%,?,-14%,23,0%
Cc1cccc(N2CCN(C(=O)c3ccc(S(=O)(=O)N(C)c4ccccc4)cc3)CC2)c1C,?,4.6µM*,7.3µM*,-18,5.8µM*
O=C(Cn1cc(COc2c(F)c(F)c(Br)c(F)c2F)nn1)c1ccc(O)cc1,2%,?,0%,0,?
Cn1nc(-c2ccccc2)cc1NC(=O)c1cccs1,7%,-5%,18%,-2,1%
COc1ccc(NC(=O)CSc2nc(-c3ccco3)cc(C(F)(F)F)n2)c(OC)c1,nt,-12%,nt,nt,-8%
O=C(NCC1CCCO1)c1ccc2c(c1)N(Cc1ccccc1)CCS2 (stereo not drawn),2%,1%,0%,-22,?
C[C@@H](C(=O)NCc1c(F)cccc1Cl)N1C(=O)N2CCc3c([nH]c4ccccc34)[C@@]2(C)C1=O,-8%,21µM*,-8%,-12,18µM*
COc1ccc2[nH]cc(CCNc3cc(-c4ccccc4Cl)ncn3)c2c1,nt,3.7µM*,nt,nt,?
COc1cccc(-c2noc(CCC(=O)NC3CCCC3)n2)c1,6%,-14%,1%,2,-22%
N#Cc1ccc(NC(=O)CCc2ccc(S(=O)(=O)N3CCOCC3)cc2)cc1,5%,-7%,0%,20,-33%
Cn1cc(-c2cc(C(=O)O)on2)cn1,-8%,-13%,1%,9,-1%
O=C(CNc1cccc(S(=O)(=O)N2CCCCCC2)c1)Nc1cccc([N+](=O)[O-])c1,?,23µM*,?,-25,?
COC(=O)c1cc(S(=O)(=O)N2CCN(c3ccccc3OC)CC2)cn1C,-4%,?,-10%,11,5%
CCCCN(C(=O)COC(=O)c1ccc(C=O)cc1)c1c(N)n(CCC)c(=O)[nH]c1=O,-2%,5%,-2%,9,2%
CC1CC(N(C(=O)c2ccc(Cl)cc2)c2ccccc2)c2ccccc2N1C(=O)c1ccco1 (stereo not drawn),?,5.8µM*,?,?,12µM*
Cc1cc(C)c(Cn2cnc(-c3ccc([N+](=O)[O-])cc3)c2)c(C)c1,-22%,15µM*,?,-64*,13µM*
CN(C)CCCNc1nc2cc(-c3cccc(C(F)(F)F)c3)sc2c(=O)n1C,?,?,?,-66*,18µM*
